About 79,000 compounds went through this panel and 15% of them were active in at least one assay; those are over-represented in the sample as a whole. Values without a mark were called inactive. Active and inactive are the calls of the source. Rule as the data show it: active = growth inhibition above about 70%; inactive = the rest.

The first test can be described thus: NCI Yeast Anticancer Drug Screen. Data for the rad50EPP+ strain (AID 151).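 Also: 0% = growth of vehicle-treated control cultures.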 The note with it: S. cerevisiae rad50 mutant strain, at 3.7 µM, active compounds read high. Summed up:
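Strain rad50EPP+; compound exposure; % growth inhibition vs vehicle.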
For the molecule `O=[N+]([O-])c1cc[n+]([O-])cc1`, the growth inhibition is 11%.

As to `CC1(C)CC(=O)C(/C=N/c2nc(-c3ccccc3)cs2)=C(O)C1`, the growth inhibition is 1%.

On to `Nc1nc(N)c2nc(CNc3ccc(C(=O)NC(CCC(=O)O)C(=O)O)cc3F)cnc2n1` (stereo unspecified), for which the growth inhibition was 13%.

For `COC(=O)CC1(O)C(/C=C/c2ccccc2)C(C(=O)OC)C(=O)C(C(=O)OC)C1C(=O)OC` (stereo unspecified), the growth inhibition is -6%.

For `CC(C)(C)c1ccc(NS(=O)(=O)c2ccc(N)cc2)cc1`, the growth inhibition was 8%.

`CCN(CC)CCNc1ccc([N+](=O)[O-])c2nc3ccccc3c(N)c12`: the growth inhibition is -4%.

As for `CCCCN(CCCC)C(=O)/C=C/c1ccccc1`, the growth inhibition was -20%.

Regarding `O=c1[nH]c(-c2ccccc2)nc2c1sc1nc3ccccc3n12`, the growth inhibition was -31%.

Turning to `O=[N+]([O-])c1ccc2c(c1)/C(=N/N=C1c3ccccc3Cc3ccccc31)c1cc([N+](=O)[O-])cc([N+](=O)[O-])c1-2`, the growth inhibition is 86% (active).

As to `CC(C)C(C)/C=C\C(C)C1CCC2C3=CC=C4CC(O)CCC4(C)C3CCC21C` (stereo unspecified), the growth inhibition is -3%.

For `O=C1Nc2ccc(Br)cc2C1=Nc1ccc2c(c1)OCO2`, the growth inhibition is -37%.

For the molecule `CCCCOCn1c(=O)[nH]c(=O)c2cc(Br)ccc21`, the growth inhibition is -71%.

Take `Cc1ccc(S/C(=C\C(=O)O)c2ccccc2)cc1`: the growth inhibition is 2%.

With `O=[N+]([O-])/C=C/c1cc(Cl)c(/C=C/[N+](=O)[O-])cc1Cl`, the growth inhibition was 19%.

Consider `Cc1cc(S(=O)(=O)Nc2nnc3cnc4ccccc4n23)c(S)cc1Cl`, for which the growth inhibition was -16%.

For `O=C(/C=C/c1cc(Cl)cc(Cl)c1O)c1cccc(O)c1`, the growth inhibition is 70% (active).

With `NC1CCCCC1N.Nc1c(N=Nc2ccc(-c3ccc(N=Nc4cc(S(=O)(=O)[O-])c5ccccc5c4N)cc3)cc2)cc(S(=O)(=O)[O-])c2ccccc12.[OH3+].[OH3+].[Pt+4]`, the growth inhibition was 13%.

`COC(=O)CCC(NC(=S)N/N=C(\C)c1ccccn1)C(=O)OC` (stereo unspecified): the growth inhibition was -5%.

Regarding `NC(=O)C(=O)NNc1ccccc1`, the growth inhibition is 29%.

With `COc1cc(C2SCC(=O)N2c2ccc(-c3ccc(-n4c(-c5ccccc5)nc5ccccc5c4=O)cc3)cc2)ccc1O` (stereo unspecified), the growth inhibition was 13%.

On to `COc1ccc(/C=C/c2sc3ccccc3[n+]2CCCCI)cc1OC`, for which the growth inhibition was -2%.

`Cc1c(C(C)C)cc(OCCO)cc1C(C)C`: the growth inhibition was -2%.

Regarding `Cc1cc(NCCCCCCCCNc2cc(C)nc3cc(N)ccc23)c2ccc(N)cc2n1`, the growth inhibition was -30%.

Take `C=C(Cl)COC(=O)Nc1cccc(Cl)c1`: the growth inhibition is 25%.

As to `CC(=O)OC1CC2C(C)(C)C(=O)C=C[C@]2(C)C2CCC3(C)C(=CCC3[C@H](CO)C[C@H](O)C(=O)C(C)(C)O)[C@]12C` (stereo partly specified), the growth inhibition is -35%.

Turning to `COc1ccc(/C=C/C(=O)c2ccccc2)cc1OC`, the growth inhibition was 11%.

Take `COc1c(O)c(C=O)c(Br)c(C=O)c1O`: the growth inhibition was 43%.

On to `O=[N+]([O-])c1cc(Cl)cnc1Br`, for which the growth inhibition is 71% (active).

For `Cc1ccc2c(c1)C1(SC(C)C(=O)N1c1ccc(Cl)cc1)C(=O)N2` (stereo unspecified), the growth inhibition is -1%.

In the case of `COc1cc(CSc2ccc(O)cc2)cc(O)c1O`, the growth inhibition was -4%.

With `Cc1ccc2c3ccc4c(c3n(C)c2c1)C(=O)C=CC4=O`, the growth inhibition was 24%.

On to `O=C(Nc1ccc(Cl)cc1)Nc1nnc2nc(C(C(=O)c3cccc([N+](=O)[O-])c3Cl)c3nc4nnc(NC(=O)Nc5ccc(Cl)cc5)n4[nH]c3=O)c(=O)[nH]n12`, for which the growth inhibition was 5%.

On to `O=C(O)C1CC(c2ccccc2)=NN1c1ccccc1` (stereo unspecified), for which the growth inhibition is -17%.

With `CCCCc1ccc(-n2c(C)c(COC(=O)NC)c(COC(=O)NC)c2C)cc1`, the growth inhibition was -13%.

`CCC(=O)c1cc(C(=O)C(=S)SC)cc(C(=O)C(=S)SC)c1`: the growth inhibition is 50%.

As for `CCn1c(O)c(C=Nc2ccccc2)s/c1=N/Nc1nc(-c2ccccc2)cs1`, the growth inhibition was 19%.

On to `Cc1ccccc1N=C(NO)c1ccccc1`, for which the growth inhibition is 6%.

As to `Cc1nc2ccccc2nc1NNc1ccccc1`, the growth inhibition is -5%.

The same test, now with this note: S. cerevisiae rad50 mutant strain, at 11.0 µM, active compounds read high.
In the case of `O=[N+]([O-])c1cc[n+]([O-])cc1`, the growth inhibition was 12%.

In the case of `CC1(C)CC(=O)C(/C=N/c2nc(-c3ccccc3)cs2)=C(O)C1`, the growth inhibition was 12%.

Consider `Nc1nc(N)c2nc(CNc3ccc(C(=O)NC(CCC(=O)O)C(=O)O)cc3F)cnc2n1` (stereo unspecified), for which the growth inhibition was 13%.

Take `COC(=O)CC1(O)C(/C=C/c2ccccc2)C(C(=O)OC)C(=O)C(C(=O)OC)C1C(=O)OC` (stereo unspecified): the growth inhibition is -7%.

On to `CC(C)(C)c1ccc(NS(=O)(=O)c2ccc(N)cc2)cc1`, for which the growth inhibition is 10%.

Consider `CCN(CC)CCNc1ccc([N+](=O)[O-])c2nc3ccccc3c(N)c12`, for which the growth inhibition is 1%.

Consider `CCCCN(CCCC)C(=O)/C=C/c1ccccc1`, for which the growth inhibition was -2%.

With `O=c1[nH]c(-c2ccccc2)nc2c1sc1nc3ccccc3n12`, the growth inhibition is -36%.

With `O=[N+]([O-])c1ccc2c(c1)/C(=N/N=C1c3ccccc3Cc3ccccc31)c1cc([N+](=O)[O-])cc([N+](=O)[O-])c1-2`, the growth inhibition is 99% (active).

Take `CC(C)C(C)/C=C\C(C)C1CCC2C3=CC=C4CC(O)CCC4(C)C3CCC21C` (stereo unspecified): the growth inhibition is -9%.

As to `O=C1Nc2ccc(Br)cc2C1=Nc1ccc2c(c1)OCO2`, the growth inhibition was -45%.

In the case of `CCCCOCn1c(=O)[nH]c(=O)c2cc(Br)ccc21`, the growth inhibition was -50%.

As for `Cc1ccc(S/C(=C\C(=O)O)c2ccccc2)cc1`, the growth inhibition was 15%.

As to `O=[N+]([O-])/C=C/c1cc(Cl)c(/C=C/[N+](=O)[O-])cc1Cl`, the growth inhibition is 35%.

Take `Cc1cc(S(=O)(=O)Nc2nnc3cnc4ccccc4n23)c(S)cc1Cl`: the growth inhibition is -25%.

As to `O=C(/C=C/c1cc(Cl)cc(Cl)c1O)c1cccc(O)c1`, the growth inhibition is 86% (active).

`NC1CCCCC1N.Nc1c(N=Nc2ccc(-c3ccc(N=Nc4cc(S(=O)(=O)[O-])c5ccccc5c4N)cc3)cc2)cc(S(=O)(=O)[O-])c2ccccc12.[OH3+].[OH3+].[Pt+4]`: the growth inhibition was 91% (active).

Consider `COC(=O)CCC(NC(=S)N/N=C(\C)c1ccccn1)C(=O)OC` (stereo unspecified), for which the growth inhibition is 2%.

For `NC(=O)C(=O)NNc1ccccc1`, the growth inhibition was 60%.

Take `COc1cc(C2SCC(=O)N2c2ccc(-c3ccc(-n4c(-c5ccccc5)nc5ccccc5c4=O)cc3)cc2)ccc1O` (stereo unspecified): the growth inhibition was 19%.

Take `COc1ccc(/C=C/c2sc3ccccc3[n+]2CCCCI)cc1OC`: the growth inhibition is -4%.

`Cc1c(C(C)C)cc(OCCO)cc1C(C)C`: the growth inhibition is 0%.

As for `Cc1cc(NCCCCCCCCNc2cc(C)nc3cc(N)ccc23)c2ccc(N)cc2n1`, the growth inhibition is 50%.

Regarding `C=C(Cl)COC(=O)Nc1cccc(Cl)c1`, the growth inhibition was 52%.

Consider `CC(=O)OC1CC2C(C)(C)C(=O)C=C[C@]2(C)C2CCC3(C)C(=CCC3[C@H](CO)C[C@H](O)C(=O)C(C)(C)O)[C@]12C` (stereo partly specified), for which the growth inhibition is -39%.

On to `COc1ccc(/C=C/C(=O)c2ccccc2)cc1OC`, for which the growth inhibition is 28%.

Regarding `COc1c(O)c(C=O)c(Br)c(C=O)c1O`, the growth inhibition was 75% (active).

`O=[N+]([O-])c1cc(Cl)cnc1Br`: the growth inhibition is 88% (active).

In the case of `Cc1ccc2c(c1)C1(SC(C)C(=O)N1c1ccc(Cl)cc1)C(=O)N2` (stereo unspecified), the growth inhibition was 1%.

`COc1cc(CSc2ccc(O)cc2)cc(O)c1O`: the growth inhibition was -6%.

On to `Cc1ccc2c3ccc4c(c3n(C)c2c1)C(=O)C=CC4=O`, for which the growth inhibition was 31%.

In the case of `O=C(Nc1ccc(Cl)cc1)Nc1nnc2nc(C(C(=O)c3cccc([N+](=O)[O-])c3Cl)c3nc4nnc(NC(=O)Nc5ccc(Cl)cc5)n4[nH]c3=O)c(=O)[nH]n12`, the growth inhibition is 8%.

As to `O=C(O)C1CC(c2ccccc2)=NN1c1ccccc1` (stereo unspecified), the growth inhibition is -9%.

In the case of `CCCCc1ccc(-n2c(C)c(COC(=O)NC)c(COC(=O)NC)c2C)cc1`, the growth inhibition was -6%.

As to `CCC(=O)c1cc(C(=O)C(=S)SC)cc(C(=O)C(=S)SC)c1`, the growth inhibition is 86% (active).

For the molecule `CCn1c(O)c(C=Nc2ccccc2)s/c1=N/Nc1nc(-c2ccccc2)cs1`, the growth inhibition was 32%.

Regarding `Cc1ccccc1N=C(NO)c1ccccc1`, the growth inhibition was 15%.

`Cc1nc2ccccc2nc1NNc1ccccc1`: the growth inhibition is 22%.
